# In ChEMBL document CHEMBL4513216, “Probing the Open Global Health Chemical Diversity Library for Multistage-Active Starting Points for Next-Generation Antimalarials” (ACS Infect Dis, 2020):
# Out of some 69,000 compounds screened, about 8,600 (12%) showed an effect of 50% or more. The list comes from a sample in which strong results are over-represented; it also holds similar structures and randomly drawn compounds.
# Tested on: Plasmodium berghei
# Assay: Screen against P. berghei liver stage (PbLuc), transformed with Luciferase, at 10uM
# Format: functional, HepG2
# Conditions: tested at 10 uM
row,Structure (SMILES),INHIBITION
1,O=C(Cn1nnc(-c2ccc(F)cc2)n1)N1CCOCC(O)C1 (stereo not drawn),38.6%
2,Cc1cc(C)n(CCCNC(=O)C(C)NC(=O)CC2CCCCC2)n1 (stereo not drawn),-7.98%
3,Cc1nnc(NC(=O)NCCN(C(=O)OC(C)(C)C)C2CC2)s1,4.34%
4,Cc1ccccc1-n1cc(CN(C)C(=O)CC2C(=O)NCCN2C)cn1 (stereo not drawn),42.3%
5,CC(CCc1cccc(F)c1)NC(=O)NCc1ncnn1C (stereo not drawn),56.4%
6,O=C(NCCNc1ncccn1)C1CCN(C(=O)N2CCCC2)CC1,-33.9%
7,Cc1nn(C)c(C)c1C1CCCN1Cc1cccc(OCC(N)=O)c1 (stereo not drawn),72.9%
8,Cc1csc(C(C#N)C(=O)NCc2ccccc2)n1 (stereo not drawn),52.6%
9,CC[C@@H]1N(Cc2ccsc2)CCC[C@]12CCC(=O)N2CCOC,52.4%
10,COCCCn1ccc(NCc2ccc(NC(C)=O)cc2)n1,19.7%
11,NCCCC(=O)NCC1(O)CCN(c2ccnc3cccnc23)C1 (stereo not drawn),8.3035%
12,Cc1nnc(NC(=O)NCc2ccoc2)s1,-19.9%
13,C[C@H]1CN(C(=O)c2ccc[nH]2)C[C@@]12CCN(c1ccsc1)C2=O,18.3%
14,CC(C)N1CCOCC2(CCN(c3cnccn3)CC2)C1,35.8%
15,COCCn1nc(C(=O)N2CCOCC2C)ccc1=O (stereo not drawn),47.6%
16,Cc1noc(C2CCCN(C(=O)c3cccc(Cl)c3)C2)n1 (stereo not drawn),39.5%
17,COCCc1noc(CN2CCCC2c2noc(C(C)C)n2)n1 (stereo not drawn),21.8%
18,CCOc1ccc(CC(=O)N2CCN(c3nccn3C)CC2)cc1,15%
19,Cc1nc(C2CCCN2Cc2ccn(C)c(=O)c2)no1 (stereo not drawn),5.7%
20,Cc1ccc(Cc2cnc(C3CCNCC3)cn2)cc1,13.5%
21,O=C(NCC1CCC2(CCNCC2)CO1)c1cnccn1 (stereo not drawn),73.3%
22,COc1cc(N2C[C@@H]3COC[C@]3(COc3cccnc3)C2)ncn1,42.1%

row,Structure (SMILES),INHIBITION
1,CC(C(=O)N1CCCCC1)n1nc(-c2cccs2)cc(N)c1=O (stereo not drawn),23%
2,CC(=O)N1CCC(c2cncc(Cl)n2)CC1,1.62%
3,COc1cc(CNC(C)c2nnc3n2CCC3)cc(OC)c1 (stereo not drawn),37.8%
4,CCOCC1CN(Cc2cnn(C)c2)Cc2ncn(CC3CC3)c21 (stereo not drawn),33%
5,CCCN1CC(NC(=O)Nc2nc(C)n(C(C)C)n2)CC1=O (stereo not drawn),44.6%
6,COCCOC1CCN(C(C(=O)O)c2ccc3c(c2)OCO3)CC1 (stereo not drawn),14.9%
7,N#Cc1ccc(C(=O)N2CCC(c3ncc[nH]3)CC2)cn1,51.2%
8,COc1ccc(Cl)cc1NC(=O)CN1CCc2nc(NC(C)=O)sc2C1,30.2%
9,Cn1cc(CN2CCCC(O)C2)c(-c2ccccc2F)n1 (stereo not drawn),3.13%
10,Cc1nc2ccccc2n1Cc1cc(C(=O)N2C[C@@H](C)O[C@@H](C)C2)no1,74%
11,CC(C)c1nnc(NC(=O)Cc2csc(-c3nnc[nH]3)n2)s1,76.7%
12,O=c1oc(-c2ccc(F)cc2)nn1CC1CCOC1 (stereo not drawn),62.3%
13,Cn1ccnc1C1CCN(S(=O)(=O)c2ccc3oc(=O)[nH]c3c2)CC1,59.7%
14,CC(=O)N1CCCC1c1nc(N(C)C)ncc1-c1ccccc1 (stereo not drawn),1.62%
15,CCC(CNC1CCN(C(=O)N(C)C)CC1)Oc1ccccc1C (stereo not drawn),18.2%
16,CCCc1cncnc1N1CCC(NCc2ccc(O)cc2)CC1,29.9%
17,Cc1cccc(CN2Cc3[nH]nc(COCC4CC4)c3C2)n1,48.2%
18,Cc1nc2c(c(NCc3ccccc3)n1)CCN(C(=O)C1CCC1)CC2,42.3%
19,Cn1nc2c(cc1=O)CN(c1ncnc3sccc13)CC2,42.3%
20,CNc1cc(C2CCCNC2)nc(C)n1 (stereo not drawn),16.4875%
21,Cn1ncc2c(N3CCCN4CCC[C@H]4C3)nc(C(C)(C)C)nc21,31.6%
22,Cc1c(NC(=O)c2cccc(Br)c2)c(C(=O)N(C)C)nn1C,45.8%

row,Structure (SMILES),INHIBITION
1,Cc1ccc(NCCCNc2nccc(-c3cn(C)nc3C)n2)nc1,51.2%
2,CCc1cnc(NCCCN2CCC(O)CC2)nc1,-52.7%
3,CN(C)Cc1nn(C)c2c1CCN(C(=O)CC1CC1)C2,-4.99%
4,Cn1nc2c(cc1=O)CN(Cc1coc(-c3cccc(F)c3)n1)CC2,9.54%
5,COCCn1cnc2c(F)cc(Br)cc2c1=O,47.4%
6,c1ccc(Cn2cc3c(n2)C(CNCc2ccco2)OCC3)nc1 (stereo not drawn),-4.86%
7,Fc1cnc(N2CCO[C@H]3CN(CC4CCCCC4)C[C@H]32)nc1,30.3%
8,CCn1ccnc1CN1CCN(CCOc2ccc(C#N)cc2)CC1,52.3%
9,c1c[nH]c(CN2CCC3(CC2)COCCN(CCN2CCCC2)C3)c1,-15.3%
10,Cc1csc(N2CCN(CC(=O)Nc3nncs3)CC2C)n1 (stereo not drawn),40.9%
11,c1ccc(Cn2cc(CNC3CCc4ncnn4C3)cn2)cc1 (stereo not drawn),39.5%
12,Cn1nc(C2CNCCO2)cc1CCOc1ccc(Cl)cc1 (stereo not drawn),16.5%
13,O=C(c1ccncc1F)N1CCc2onc(COc3cccnc3)c2C1,29.9%
14,C=c1ncsc1=C1NN=C(C2CCCN2C(=O)c2ccn(CC)n2)O1 (stereo not drawn),9.535%
15,Cc1n[nH]c(C)c1CCN(C)C(=O)C(c1cccnc1)N1CCOCC1 (stereo not drawn),-12.5%
16,Cc1nc(CN2CCN(CC3CCOC3)Cc3cccnc32)cs1 (stereo not drawn),41%
17,O=C(Cn1ccnc1)N1C[C@@H]2CC[C@H](Oc3ccccc3Cl)[C@@H]2C1,53.5%
18,Cc1cccc(S(=O)(=O)N2C[C@@H]3C[C@H](C(=O)N(C)C)[C@H](C2)O3)c1,42.3%
19,O=C(CSCC1CC1)N1CCCC2(CCC(=O)N(CC3CC3)C2)C1 (stereo not drawn),32.1%
20,CN1CC2(CCN(C(=O)C3CCC3)CC2)COc2ccccc2S1(=O)=O,20.4%
21,CN(Cc1ccc(N2CCOCC2)cc1)C(=O)Cn1cccnc1=O,7.08%
22,CCN(CC)Cc1cn2c(n1)CN(C(=O)c1cc(C)on1)CC2,38.1%

row,Structure (SMILES),INHIBITION
1,Cc1ncsc1C(=O)NCc1ccnc(N2CCN(C)CC2)c1,12.85%
2,CC(C)(C)c1nc(CN(CCO)Cc2cc(Br)ccc2F)no1,-38.2%
3,Cc1noc([C@H]2C[C@H]3CN(C(=O)C4CCOCC4)CC[C@@H]3O2)n1,59%
4,COCCNC(=O)Cn1cc(NC(=O)c2cc(Cl)c(Cl)n2C)cn1,12.9%
5,CC(C)(C)n1ncc2c1CCCC2NCc1ccc2c(c1)CCO2 (stereo not drawn),61%
6,CN(Cc1nnc(C2CC2)n1C)C1CCN(CCc2cccs2)C1 (stereo not drawn),-39.9%
7,Cn1ncc2c(NC3CCC(N)CC3)nc(C(C)(C)C)nc21 (stereo not drawn),40.5%
8,CC(=O)NCC(=O)N1C[C@@H](C)[C@@]2(CCN(c3ccsc3)C2=O)C1,15.9%
9,c1cnc(N2CCO[C@@H]3CN(Cc4ccoc4)C[C@@H]3C2)nc1,33.5%
10,CCc1nnc(CNc2ccc(CC(=O)N3CCSCC3)cc2)o1,84.2%
11,COCC(=O)N1CCC2(CCC2N(C)Cc2ccco2)CC1 (stereo not drawn),-28.2%
12,CN1C(=O)C(C)(C)COc2cc(NS(=O)(=O)c3ccccc3F)ccc21,22.3%
13,O=c1c(NCc2ccco2)c(NCC(O)CN2CCOCC2)c1=O (stereo not drawn),48.9%
14,COCC1CN(Cc2ccc(F)cc2)Cc2nn(C)cc21 (stereo not drawn),8.93%
15,CCCC(=O)N1CCC([C@@H]2C[C@H](C(F)(F)F)n3nc(C)cc3N2)CC1,-29.8%
16,c1csc(CN2CCO[C@H]3[C@H](OCCN4CCCC4)CC[C@@H]32)n1,16.8%
17,O=C(O)c1nnn(-c2cc(F)cc(F)c2)c1-c1ccncc1,16.8%
18,Cc1noc(C)c1C(=O)N1CCC(c2cc3cnccc3[nH]2)CC1,13.335%
19,Cc1oncc1C(=O)N1CC[C@H]2[C@H]1CCN2S(C)(=O)=O,62.9%
20,CC(Cn1ccnc1)NC(=O)N1CCN(Cc2ccco2)CC1 (stereo not drawn),-13.65%
21,CN1CCCC1CCn1ccnc1-c1ccc2ccccc2n1 (stereo not drawn),72.3%
22,Cc1cnc(-c2cccc(-c3ccn(CCCO)n3)c2)nc1N(C)C,26.8%

row,Structure (SMILES),INHIBITION
1,CCCc1ccc(OC23CCCN(CC2)C3)c(OC)c1 (stereo not drawn),14.9%
2,Cc1n[nH]cc1CNC(=O)CCCc1cccs1,54.5%
3,COc1ccc(CN2C[C@@H]3COC[C@@H](CC(=O)N4CCCC4)[C@@H]3C2)cc1,-26.5%
4,c1ccc(Cc2nnc(CN3CCCC(Cn4cncn4)C3)o2)cc1 (stereo not drawn),-15.3%
5,Cc1cc(NCCc2c[nH]cn2)nc(-c2cccnc2)n1,-14.1%
6,Cc1cnn(CC(C)NCc2ccc(OCc3cccnc3)cc2)c1 (stereo not drawn),58.5%
7,Cc1nc(CNC(=O)NCC2(C)CCCc3ccccc32)no1 (stereo not drawn),-21.9%
8,O=C(CCCNc1ncccn1)N1CCCC(n2cncn2)C1 (stereo not drawn),27.6%
9,COc1ccc(CN2CCC3(CC2)CCN(CCN(C)C)C3=O)cc1,-17.1%
10,O=C(NCCc1noc(C2CCCC2)n1)c1cn2ccsc2n1,47.2%
11,Cc1cc(C(=O)N2CCCC2c2noc(C)n2)[nH]n1 (stereo not drawn),38.5%
12,Cc1ccc(C(=O)N2CCCN(C)c3ccc(F)cc32)o1,16.5%
13,CNC(=O)N1CC[C@H]2N(C)CC[C@@]2(C(=O)N2CCOCC2)CC1,-18.4%
14,CS(=O)(=O)N[C@@H]1CN(C(=O)c2cnccn2)[C@@H]2CCCO[C@@H]21,26.4%
15,COCCN1CC(C(=O)N(C)Cc2csc(C)n2)CC1=O (stereo not drawn),57.8%
16,CCOc1ccc(S(=O)(=O)Nc2cnc(OC)nc2OC)cc1,81.1%
17,CCOC(=O)CC1CCCCN1C(=O)c1cccc2ccnn12 (stereo not drawn),-22.1%
18,CC(C)(C)c1nc(CN2CCc3onc(-c4cccc(F)c4)c3C2)no1,67.7%
19,CC(C)NC(=O)N1CC[C@@H]2CN(Cc3ccccc3)S(=O)(=O)[C@@H]2CC1,31.8%
20,CN(Cc1n[nH]c2c1CCCC2)c1nc2c(c(=O)[nH]1)CCNCC2,10.4%
